In the supplement of paper PMC11732987, “Enantioselective OTUD7B fragment discovery through chemoproteomics screening and high-throughput optimisation” (Communications Chemistry, 2025):

Key:
Assay in all cases: log2 ratio of Biotin-Ahx-Ub-VS probe labelling (fragment/DMSO); higher = less target engagement (more negative = stronger competition), active = hit call of the paper (q ≤ 0.05, log2 ratio ≤ -1)
Details in all cases: compound concentration: 200 uM; treatment time: 3 h
USP19 = target: T1, USP19 (UniProt O94966)
T1 sequence (whole entry): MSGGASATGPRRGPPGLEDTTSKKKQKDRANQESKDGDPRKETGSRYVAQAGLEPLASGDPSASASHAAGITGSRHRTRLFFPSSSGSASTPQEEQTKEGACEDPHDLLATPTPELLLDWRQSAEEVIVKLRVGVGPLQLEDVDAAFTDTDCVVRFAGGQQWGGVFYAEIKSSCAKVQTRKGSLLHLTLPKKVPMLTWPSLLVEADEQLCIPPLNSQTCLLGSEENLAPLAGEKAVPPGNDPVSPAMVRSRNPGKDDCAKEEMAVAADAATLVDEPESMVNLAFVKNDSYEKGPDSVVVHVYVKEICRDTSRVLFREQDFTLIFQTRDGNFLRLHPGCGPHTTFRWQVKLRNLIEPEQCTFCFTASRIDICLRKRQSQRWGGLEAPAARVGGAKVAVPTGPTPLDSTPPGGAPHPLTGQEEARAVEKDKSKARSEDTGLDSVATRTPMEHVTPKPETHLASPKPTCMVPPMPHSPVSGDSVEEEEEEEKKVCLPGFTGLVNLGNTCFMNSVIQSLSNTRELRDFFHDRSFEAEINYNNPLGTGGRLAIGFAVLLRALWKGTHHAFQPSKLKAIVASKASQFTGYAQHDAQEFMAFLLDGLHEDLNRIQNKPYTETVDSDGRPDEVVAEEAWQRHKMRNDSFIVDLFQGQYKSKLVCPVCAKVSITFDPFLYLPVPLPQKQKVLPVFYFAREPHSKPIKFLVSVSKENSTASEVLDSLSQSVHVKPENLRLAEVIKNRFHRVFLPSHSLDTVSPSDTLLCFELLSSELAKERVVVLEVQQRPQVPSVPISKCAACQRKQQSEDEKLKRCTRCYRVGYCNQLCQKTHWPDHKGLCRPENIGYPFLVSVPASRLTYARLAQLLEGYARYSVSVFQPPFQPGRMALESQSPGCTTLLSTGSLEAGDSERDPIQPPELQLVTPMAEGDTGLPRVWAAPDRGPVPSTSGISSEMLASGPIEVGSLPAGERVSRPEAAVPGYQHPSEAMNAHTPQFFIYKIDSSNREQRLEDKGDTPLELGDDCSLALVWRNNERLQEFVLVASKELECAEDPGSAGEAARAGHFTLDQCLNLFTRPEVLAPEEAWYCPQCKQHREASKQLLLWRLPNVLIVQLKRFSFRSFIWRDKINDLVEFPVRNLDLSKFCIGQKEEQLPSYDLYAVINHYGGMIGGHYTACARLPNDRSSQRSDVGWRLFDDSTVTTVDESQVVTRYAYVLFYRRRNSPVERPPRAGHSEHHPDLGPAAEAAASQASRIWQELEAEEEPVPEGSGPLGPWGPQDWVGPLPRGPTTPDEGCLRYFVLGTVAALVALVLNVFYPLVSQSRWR
Outline: (§1)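 Each value is an average log2 ratio of fragment to vehicle, tested by unpaired t-test. The underlying Spectronaut label-free quantities were global-median-normalised, and only proteins with ≥2 unique peptides were included. Triplicate HEK293T lysate samples (495 µg) were exposed to fragment at 200 µM or vehicle for 3 h, then to Biotin-Ahx-Ub-VS at 0.5 µM final for 1 h, before NeutrAvidin enrichment of labelled DUBs, LysC and trypsin digestion, and diaPASEF LC-MS/MS.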

USP24 = USP24 (UniProt Q9UPU5)
Outline: as §1

USP25 = target: T2, USP25 (UniProt Q9UHP3)
T2 sequence (whole entry): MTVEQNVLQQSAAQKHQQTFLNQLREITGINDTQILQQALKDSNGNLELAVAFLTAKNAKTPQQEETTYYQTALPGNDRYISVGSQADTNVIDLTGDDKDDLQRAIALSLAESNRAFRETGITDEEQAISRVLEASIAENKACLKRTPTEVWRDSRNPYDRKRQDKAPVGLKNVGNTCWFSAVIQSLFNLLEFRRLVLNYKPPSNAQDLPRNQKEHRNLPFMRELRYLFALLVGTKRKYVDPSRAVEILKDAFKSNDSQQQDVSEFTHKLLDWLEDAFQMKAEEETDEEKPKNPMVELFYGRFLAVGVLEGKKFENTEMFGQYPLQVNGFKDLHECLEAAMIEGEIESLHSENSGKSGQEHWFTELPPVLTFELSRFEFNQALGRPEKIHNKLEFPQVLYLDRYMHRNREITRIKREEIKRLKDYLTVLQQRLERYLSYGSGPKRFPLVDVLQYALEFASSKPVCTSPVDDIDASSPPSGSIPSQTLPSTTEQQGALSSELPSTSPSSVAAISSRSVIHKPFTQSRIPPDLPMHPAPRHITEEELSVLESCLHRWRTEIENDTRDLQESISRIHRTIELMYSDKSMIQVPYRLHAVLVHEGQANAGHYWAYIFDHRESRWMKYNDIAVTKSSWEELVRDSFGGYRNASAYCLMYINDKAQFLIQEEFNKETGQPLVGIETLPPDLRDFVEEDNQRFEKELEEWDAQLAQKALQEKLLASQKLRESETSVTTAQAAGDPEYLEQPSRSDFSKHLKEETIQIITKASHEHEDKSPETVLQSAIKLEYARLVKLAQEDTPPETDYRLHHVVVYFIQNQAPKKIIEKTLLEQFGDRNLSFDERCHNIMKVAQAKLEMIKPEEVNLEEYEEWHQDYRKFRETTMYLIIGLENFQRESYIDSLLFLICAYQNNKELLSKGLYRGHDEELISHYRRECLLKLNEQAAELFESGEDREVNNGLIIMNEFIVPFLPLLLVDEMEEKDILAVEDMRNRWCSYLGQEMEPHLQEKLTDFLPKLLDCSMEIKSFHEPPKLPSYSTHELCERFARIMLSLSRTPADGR
Outline: as §1

USP28 = target: T3, USP28 (UniProt Q96RU2)
T3 sequence (whole entry): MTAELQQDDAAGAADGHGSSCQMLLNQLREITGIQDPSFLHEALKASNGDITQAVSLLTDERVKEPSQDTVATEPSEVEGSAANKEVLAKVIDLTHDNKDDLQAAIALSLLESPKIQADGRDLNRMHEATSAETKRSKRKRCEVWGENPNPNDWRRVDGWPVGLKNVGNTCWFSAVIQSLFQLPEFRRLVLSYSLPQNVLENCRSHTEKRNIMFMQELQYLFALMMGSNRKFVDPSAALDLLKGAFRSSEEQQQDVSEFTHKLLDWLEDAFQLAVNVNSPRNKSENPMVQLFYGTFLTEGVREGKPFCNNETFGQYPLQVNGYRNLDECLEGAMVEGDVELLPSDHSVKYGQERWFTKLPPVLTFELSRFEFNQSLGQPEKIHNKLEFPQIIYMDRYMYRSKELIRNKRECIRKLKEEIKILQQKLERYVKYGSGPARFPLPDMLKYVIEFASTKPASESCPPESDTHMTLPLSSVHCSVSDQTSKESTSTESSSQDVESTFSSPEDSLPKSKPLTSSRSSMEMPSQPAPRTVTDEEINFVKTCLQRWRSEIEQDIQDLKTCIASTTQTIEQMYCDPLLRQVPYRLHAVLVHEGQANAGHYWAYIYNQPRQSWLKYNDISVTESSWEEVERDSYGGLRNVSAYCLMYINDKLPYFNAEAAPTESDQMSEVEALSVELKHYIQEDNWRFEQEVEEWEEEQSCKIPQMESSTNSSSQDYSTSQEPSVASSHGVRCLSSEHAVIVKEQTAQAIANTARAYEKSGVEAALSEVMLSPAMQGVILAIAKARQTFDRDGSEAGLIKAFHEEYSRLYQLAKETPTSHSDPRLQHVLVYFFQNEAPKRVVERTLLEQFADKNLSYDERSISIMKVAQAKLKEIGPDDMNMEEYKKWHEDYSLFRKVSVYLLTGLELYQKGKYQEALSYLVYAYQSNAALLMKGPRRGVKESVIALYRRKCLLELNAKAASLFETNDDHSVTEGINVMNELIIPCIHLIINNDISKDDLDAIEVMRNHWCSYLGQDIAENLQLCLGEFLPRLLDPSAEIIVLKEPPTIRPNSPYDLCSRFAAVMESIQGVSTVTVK
Outline: as §1

Measured: log2 ratio of Biotin-Ahx-Ub-VS probe labelling

USP24, sequence (Q9UPU5 whole entry): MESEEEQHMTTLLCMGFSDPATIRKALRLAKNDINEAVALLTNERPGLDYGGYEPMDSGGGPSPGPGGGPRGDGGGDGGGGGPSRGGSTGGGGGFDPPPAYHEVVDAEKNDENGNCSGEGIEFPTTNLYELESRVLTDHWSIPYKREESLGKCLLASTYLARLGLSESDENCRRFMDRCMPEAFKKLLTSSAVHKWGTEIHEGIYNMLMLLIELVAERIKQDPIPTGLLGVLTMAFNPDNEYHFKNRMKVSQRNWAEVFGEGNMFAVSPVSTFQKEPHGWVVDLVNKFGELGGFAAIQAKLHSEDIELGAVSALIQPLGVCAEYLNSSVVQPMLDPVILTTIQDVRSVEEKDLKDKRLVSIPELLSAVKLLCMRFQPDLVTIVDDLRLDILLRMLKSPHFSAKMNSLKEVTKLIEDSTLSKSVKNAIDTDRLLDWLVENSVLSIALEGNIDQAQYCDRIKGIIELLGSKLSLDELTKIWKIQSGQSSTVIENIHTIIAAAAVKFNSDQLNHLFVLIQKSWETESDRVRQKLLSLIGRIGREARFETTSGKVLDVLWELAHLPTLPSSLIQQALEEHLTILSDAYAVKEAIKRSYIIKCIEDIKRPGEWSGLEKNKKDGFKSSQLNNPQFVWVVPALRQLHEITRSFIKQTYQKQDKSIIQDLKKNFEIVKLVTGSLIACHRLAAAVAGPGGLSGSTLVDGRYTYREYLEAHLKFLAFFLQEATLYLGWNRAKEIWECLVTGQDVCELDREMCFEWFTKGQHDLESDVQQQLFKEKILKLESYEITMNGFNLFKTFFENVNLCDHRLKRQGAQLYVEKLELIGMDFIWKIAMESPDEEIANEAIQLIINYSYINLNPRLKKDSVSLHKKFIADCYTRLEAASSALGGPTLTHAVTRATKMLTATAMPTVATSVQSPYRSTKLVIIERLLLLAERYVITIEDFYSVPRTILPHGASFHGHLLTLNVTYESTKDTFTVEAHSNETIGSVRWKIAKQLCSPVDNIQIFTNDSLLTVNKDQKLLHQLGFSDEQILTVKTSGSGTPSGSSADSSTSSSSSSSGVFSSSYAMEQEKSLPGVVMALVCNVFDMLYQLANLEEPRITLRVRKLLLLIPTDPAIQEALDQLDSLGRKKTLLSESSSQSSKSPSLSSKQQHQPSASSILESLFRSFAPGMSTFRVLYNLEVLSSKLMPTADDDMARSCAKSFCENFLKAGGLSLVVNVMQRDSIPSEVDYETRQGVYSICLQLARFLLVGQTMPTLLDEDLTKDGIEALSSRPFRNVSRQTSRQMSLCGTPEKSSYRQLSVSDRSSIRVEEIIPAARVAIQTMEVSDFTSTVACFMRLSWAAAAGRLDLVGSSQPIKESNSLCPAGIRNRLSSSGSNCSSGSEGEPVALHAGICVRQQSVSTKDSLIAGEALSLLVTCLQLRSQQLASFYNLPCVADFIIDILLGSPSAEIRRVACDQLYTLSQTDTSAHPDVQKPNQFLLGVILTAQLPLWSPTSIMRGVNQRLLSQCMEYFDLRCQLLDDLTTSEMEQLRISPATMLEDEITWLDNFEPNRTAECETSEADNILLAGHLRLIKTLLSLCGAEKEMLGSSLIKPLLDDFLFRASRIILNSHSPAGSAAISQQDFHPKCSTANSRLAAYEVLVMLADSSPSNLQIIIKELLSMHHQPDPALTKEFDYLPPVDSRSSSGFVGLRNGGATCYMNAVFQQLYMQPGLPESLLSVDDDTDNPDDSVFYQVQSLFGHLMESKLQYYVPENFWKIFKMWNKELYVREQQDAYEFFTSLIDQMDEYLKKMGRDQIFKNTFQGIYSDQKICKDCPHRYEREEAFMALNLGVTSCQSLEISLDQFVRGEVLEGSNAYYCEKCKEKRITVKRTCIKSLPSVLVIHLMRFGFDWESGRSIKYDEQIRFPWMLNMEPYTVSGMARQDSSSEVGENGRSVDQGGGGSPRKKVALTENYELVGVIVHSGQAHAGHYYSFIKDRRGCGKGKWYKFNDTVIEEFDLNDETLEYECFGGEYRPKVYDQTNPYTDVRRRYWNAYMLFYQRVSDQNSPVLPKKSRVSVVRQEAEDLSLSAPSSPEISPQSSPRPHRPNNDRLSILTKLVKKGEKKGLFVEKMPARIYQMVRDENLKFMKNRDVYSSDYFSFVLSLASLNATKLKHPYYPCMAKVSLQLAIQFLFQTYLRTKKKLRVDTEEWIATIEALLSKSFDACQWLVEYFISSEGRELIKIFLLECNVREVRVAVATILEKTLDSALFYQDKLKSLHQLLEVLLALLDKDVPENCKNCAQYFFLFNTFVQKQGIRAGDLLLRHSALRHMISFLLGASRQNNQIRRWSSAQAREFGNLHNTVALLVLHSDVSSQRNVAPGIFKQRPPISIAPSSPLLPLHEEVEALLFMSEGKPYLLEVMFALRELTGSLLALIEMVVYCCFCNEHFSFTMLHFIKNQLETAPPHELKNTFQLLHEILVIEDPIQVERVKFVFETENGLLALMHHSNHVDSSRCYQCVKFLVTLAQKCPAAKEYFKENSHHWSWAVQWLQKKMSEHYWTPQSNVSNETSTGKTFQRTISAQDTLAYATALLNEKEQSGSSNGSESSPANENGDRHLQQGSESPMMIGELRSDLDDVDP

O=C(CCl)NCCc1ccc(F)cc1
inactive: USP19 -0.131 | USP24 -0.0496 | USP25 -0.326 | USP28 -0.328
